Assay outcomes: PubChem BioAssay, several laboratories
Sampled rows, rich in hits. Any-hit rate of the full collection: about 4.1%.
TRPM1 prom inh: MITF TRPM1 promoter inhibition in SK-MEL-5 cells; SK-MEL-5 TRPM1 promoter luciferase, 24 h; inhibition, % at 12.5 µM; 330,000 tested, 0.83% active;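 active = mean inhibition across replicates of 60% or more, whatever share of single replicates reaches that level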
Shn3 3UTR inh: Schnurri-3 reporter inhibition in Clone20 osteoblasts; Clone20 osteoblast Shn3 3'UTR firefly luciferase, 24 h; inhibition, % at 12.5 µM; 360,000 tested, 0.52% active;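 active = mean inhibition of at least 75% with every replicate also reaching 75%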;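 also: 0% = median of neutral control wells and 100% = pilot-screen positive control compound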
EBV LMP1 NFkB: inhibitors of Epstein-Barr LMP1-induced NF-kappaB reporter | 350,000 tested, 0.69% active | inhibition, % at 12.5 µM | LMP1-induced NF-kappaB luciferase reporter cells, luminescence; in the data active = inhibition above about 41%;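 also: 0% = neutral control wells and 100% = reference inhibitor control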
TROY signal inh: inhibitors of TROY-dependent NF-kB signaling. Q293 LMP1-TROYcd NF-kB luciferase reporter, 4 h. inhibition, % at 10 µM. 360,000 tested, 0.98% active;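 active = compounds whose plate-normalised and pattern-corrected inhibition of the luciferase reporter signal at the single screening dose is 50% or more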
Peg3 promoter: Peg3 promoter activity inhibition; HeLa PEG-Prom luciferase reporter, luminescence, overnight; inhibition, % at 20 µM; 360,000 tested, 1.7% active;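 active = inhibition of at least 50% at 20 µM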
TWEAK-Fn14 inh: TWEAK-Fn14 signaling inhibition; TWEAK-stimulated Fn14 reporter cells, luciferase luminescence, 8 h; inhibition, % at 10 µM; 360,000 tested, 2% active; in the data active = inhibition above about 50%
Starred values were filed as active, the others as inactive; . = no result shown; ! = not active in a repeat.

SMILES | TRPM1 prom inh | Shn3 3UTR inh | EBV LMP1 NFkB | TROY signal inh | Peg3 promoter | TWEAK-Fn14 inh
CN1CCN(C2Cc3cc(F)ccc3Sc3ccc(Cl)cc32)CC1 (configuration not stated) | -15 | 11 | -6 | -6 | 23 | 2
O=C(/C=C/c1ccccc1)C1C(=O)c2ccccc2C1=O | 0 | -32 | 34 | -30 | -121 | 28
O=C1C(Nc2ccccc2)=C/C(=N/S(=O)(=O)c2cccs2)c2ccccc21 | 95* | 97* | 87* | 48 | 105* | 97*
Cc1ccnc(Nc2nc3ccccc3o2)n1 | 17 | 15 | 40 | 31 | -4 | 80*
CN(CC(=O)N1CCCCCC1)S(=O)(=O)c1ccc(Br)cc1 | 12 | -26 | 0 | 10 | -9 | -12
O=C(CCS(=O)(=O)c1ccccc1)N(CCCN1CCOCC1)c1nc2ccccc2s1 | -35 | -27 | -14 | -13 | 108* | 28
COc1cccc(-c2cc(C(=O)Nc3ccncc3)c3ccccc3n2)c1 | 20 | 5 | 0 | 4 | 5 | 89*
CC(C)(C)N(Cc1ccccc1)C(=O)COC(=O)/C=C/c1ccc2c(c1)OCO2 | 14 | 11 | -2 | -2 | 3 | -1
CC1Cc2cc(-c3csc(NC(=O)Cc4cccs4)n3)ccc2N1S(C)(=O)=O (configuration not stated) | 20 | 15 | -4 | 75* | 45 | 101*
O=C(COC(=O)C1(c2ccc(F)cc2)CCCC1)N1CCc2ccccc21 | 4 | 4 | 1 | 2 | 8 | 27
CC(C)(C)n1nc(-c2ccc(Cl)cc2)c2c(N)ncnc21 | -7 | 64 | 42* | 8 | 69* | -54
CC(C)C(=O)O/N=C(\N)c1ccc(Oc2ccc(Cl)cc2)c([N+](=O)[O-])c1 | -26 | -16 | -18 | -32 | -56 | -28
C=CCNC(=O)c1c(Cl)nc(C)c([N+](=O)[O-])c1C | 2 | -16 | -1 | 7 | 4 | 5
COC(=O)c1ccc(NCc2cc(O)ccc2O)cc1O | -6 | 70 | -61 | -9 | -11 | 83*
CCOC(=O)C1CCCN(C(=O)c2ccc(F)c(Cl)c2)CC1 (configuration not stated) | . | 0 | . | -6 | 1 | -7
O=C(NCC(=O)N1CC(O)CC1C(=O)N1CCCC1C(=O)OCc1ccccc1)OCc1ccccc1 (configuration not stated) | 8 | 0 | 6 | 10 | 2 | 18
COc1ccc(NS(=O)(=O)c2cccc(NC(=O)c3ccc(Cl)nc3)c2)cc1 | 17 | 80 | 10 | 27 | 22 | 70*
COc1ccc(C2=NN(C(=O)COC(=O)c3ccc(S(C)(=O)=O)c([N+](=O)[O-])c3)C(c3ccco3)C2)cc1 (configuration not stated) | 81* | 66 | -3 | 16 | 94* | 69*
COc1cc(-c2cc(NC=O)c3ncc(-c4ccc(C(C)=O)cc4)n3c2)cc(OC)c1OC | . | 19 | . | -7 | 57* | -3
O=C(C1CCC(Cn2c(=S)[nH]c3ccccc3c2=O)CC1)N1CCN(c2ccccc2)CC1 (configuration not stated) | 15 | 23 | 11 | 20 | 17 | 31
CCc1ccc(-c2cn(-c3nc(C)cc(C)n3)c(=N)o2)cc1 | -1 | 1 | 12 | -1 | -6 | 91*
Cc1sc2ncnc(N3CCC(C(=O)Nc4nc(-c5cccs5)cs4)CC3)c2c1C | 17 | 6 | 6 | 25 | -44 | 67*
Cc1ccc(C)c(Oc2cc(NC(=O)CCCn3nc(C)c([N+](=O)[O-])c3C)cc([N+](=O)[O-])c2)c1 | 9 | 74 | 4 | 44 | 27 | 73*
Cc1ccc(NC(=O)CCNS(=O)(=O)c2ccc3c(c2)CCC(=O)N3)cc1F | . | 1 | 5 | 0 | -5 | 3
COC(=O)NCCc1cc(OC)c(OC)cc1S(=O)(=O)N1CC(=O)Nc2ccccc21 | 4 | -6 | -3 | -10 | 18 | 17
SMILES | TRPM1 prom inh | Shn3 3UTR inh | EBV LMP1 NFkB | TROY signal inh | Peg3 promoter | TWEAK-Fn14 inh
COc1ccc(Cl)cc1NC(=O)CN(C)S(=O)(=O)c1cccs1 | 10 | 10 | 47* | -18 | 12 | -4
Cc1nn(Cc2cccc(F)c2)c(C)c1NC(=O)c1ccc(COc2ccccc2Cl)cc1 | -1 | 12 | 15 | 44 | 31 | 70*
CCOc1cc2c(cc1OCC)CN(CC(=O)Nc1ccccc1C(=O)NC1CC1)CC2 | 4 | -2 | 0 | -5 | 6 | 14
C=CCn1c(COc2ccccc2F)nnc1SCC(=O)c1c[nH]c2ccccc12 | 9 | -9 | 0 | 9 | 13 | 17
O=C(Nc1ccn(Cc2ccc(Cl)cc2)n1)c1ccccc1 | -81 | -97 | -19 | -68 | -223 | -7
CSc1nc(Cc2ccccc2)cc(=O)[nH]1 | 3 | 4 | -2 | -8 | 5 | -6
COc1cc2nc(NC(=O)c3ccc(F)cc3Cl)sc(=O)c2cc1OC | -28 | 10 | 3 | -4 | 17 | 64*
CCN1/C(=C/C(C)=C/c2sc3ccccc3[n+]2CC)Sc2ccccc21 | 103* | 88* | -10 | 33 | 104* | 82*
Cn1cccc1C(=O)OCC(=O)Nc1ccc2c(c1)OCCO2 | -6 | -47 | 38 | 9 | -40 | 71*
O=C(Nc1cccc(S(=O)(=O)NCc2ccco2)c1)c1cc(-c2ccccc2)nc2ccccc12 | 28 | 32 | 13 | 13 | 62* | 36
COc1ccc2oc(C(=O)Nc3nnc(C)s3)c(C)c2c1 | -40 | -20 | 30 | 12 | -70 | 68*
Nc1nc(Sc2ccc([N+](=O)[O-])c3nonc23)c2[nH]cnc2n1 | 82* | 39 | 3 | -7 | 67* | 32
Cc1ccnc(NC(=O)c2cc3ccccc3oc2=O)c1 | -12 | -19 | -3 | -30 | -153 | 60*
O=C(CCN1C(=O)/C(=C/c2ccccc2F)SC1=S)NCCc1ccc(O)cc1 | -1 | -17 | 8 | 31 | 45 | -3
CN(Cc1ccccc1)C(=O)c1ccc(Nc2nc(C(N)Cc3ccc(C(F)(F)F)cc3)cs2)nc1 (configuration not stated) | . | 25 | . | 27 | 95* | 28
c1ccc2nc(-c3ccc(N4CCOCC4)cc3)ccc2c1 | 54 | 55 | 66* | 53* | 32 | 90*
Cc1nc2ccccc2c(=O)n1/N=C/c1c(O)ccc2ccccc12 | 19 | 63 | -2 | -6 | 9 | 5
O=C(Nc1ccc2c(c1)OCCO2)c1ccc(Br)c(S(=O)(=O)N2CCOCC2)c1 | 8 | 35 | 22 | 61* | -12 | 82*
O=C(NC1CC1)c1ccc2sc([C@@H]3O[C@H](CO)[C@H](O)[C@H](O)[C@H]3O)nc2c1 | . | 2 | . | 1 | 3 | -5
